Source: PubChem BioAssay (National Center for Advancing Translational Sciences (NCATS))
Compounds with a hit are over-represented: about 21% of the library has one in this group of screens.
FBPA Giardia inh – Giardia lamblia aldolase inhibition; A8B2U2; purified Giardia FBPA; Potency, µM (series often up to 59.6 µM), inactives show top-dose activity, negative = inhibition, hits mostly inhibitors; 290,000 compounds, 0.71% hits; also: potency is read from the fitted curve at half-maximal effect; % is scaled to controls: 0 for no effect and ±100 for the full control effect; nearly all actives have a fitted effect of over 55% in size
Target sequence (A8B2U2 whole entry, looked up): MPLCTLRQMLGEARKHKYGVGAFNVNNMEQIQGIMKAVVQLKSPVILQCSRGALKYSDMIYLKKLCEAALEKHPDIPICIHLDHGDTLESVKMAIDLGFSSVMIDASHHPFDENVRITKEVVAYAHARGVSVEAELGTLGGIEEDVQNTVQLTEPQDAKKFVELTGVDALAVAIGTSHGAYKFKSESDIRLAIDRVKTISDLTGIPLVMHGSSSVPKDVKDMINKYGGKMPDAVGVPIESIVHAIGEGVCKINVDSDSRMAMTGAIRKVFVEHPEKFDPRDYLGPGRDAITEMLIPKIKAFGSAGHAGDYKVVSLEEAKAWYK
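Giardia FBPA (40 nM reagent) was preincubated 10 min at RT with compound (up to 57.5 uM final), then substrate plus GAPDH/TPI/NAD/arsenate coupling system with diaphorase/resazurin was added; resorufin fluorescence (525/598 nm) was read after 20 min.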
CHX counter – counter-screen hit for Shiga toxin inhibitors, cycloheximide; AID 2314; 300,000 compounds, 12% hits; max response, %; cell reporter, cycloheximide protein synthesis inhibition counterscreen; in the data active = max response mostly above about 13%, no sharp cut-off; inactive = mostly below about 14%; also: read at 38.3 µM for the half of the compounds with a filed dose; 0% is about no effect
Pf growth 48h – inhibits P. falciparum growth in the first generation, 48 h; 310,000 compounds, 5.9% hits; Potency, µM (highest dose often 28.7 µM), for inactives: at the highest dose activity change, negative = inhibition, actives largely listed as inhibitors; AID 504832; P. falciparum luciferase growth in erythrocytes, 48 h; also: potency is read from the fitted curve at half-maximal effect; % is scaled to controls: 0 for no effect and ±100 for the full control effect
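Compounds are pin-transferred into medium, infected erythrocytes (2% hematocrit, 0.1% parasitemia final) are added, and plates sit one parasite generation at 37 C in 5% CO2. Detection reagent is then added and luminescence measured.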
NS1 function inh – inhibitors of influenza NS1 protein function; Potency, µM (titrated, usually from 46.1 µM), for the others: at the highest dose activity, positive = more growth; 270,000 compounds, 0.4% hits; AID 2326; calls by dose curve; also: potency is read from the fitted curve at half-maximal effect; actives are rising curves; nearly all actives have a fitted effect of over 50% in size
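OD600 was taken as the measure of yeast growth restored by compound in an NS1-expressing S. cerevisiae strain. Cells had been washed out of glucose medium and diluted 1:100 into galactose -URA medium, pH 6.0.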
Shiga inhibitor – blocks Shiga toxin action in Vero cells; Vero cells, Shiga toxin protein synthesis inhibition reporter; inhibition, % at 38.7 µM; 290,000 compounds, 9.2% hits; AID 2315; in the data active = inhibition mostly above about 28%, no sharp cut-off; inactive = mostly below about 43%; also: 0% is about no effect
Pf growth 96h – P. falciparum growth inhibition at 96 hour, primary screen for plastid delayed-death inhibitors | P. falciparum luciferase reporter growth, 96 h | Potency, µM (series often up to 28.7 µM), without a hit: top-dose activity change, negative = inhibition, hits mostly inhibitors | 320,000 compounds, 6.9% hits; also: potency is read from the fitted curve at half-maximal effect; % is scaled to controls: 0 for no effect and ±100 for the full control effect
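Erythrocytes infected with luciferase-expressing P. falciparum were dispensed at 2% hematocrit and 0.05% parasitemia (final), then incubated with compounds 96 hours at 37 C in 5% CO2. Luminescence after detection reagent addition reported growth.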
An asterisk follows results filed as active; ! = a repeat was not active; [ ] = remark or other dose. Unless noted, calls follow the shape of the dose curve; as a rule, active = well fitted curve in the direction sought with a large enough effect; inconclusive = small, poorly fitted or top-dose-only effect, or another doubt; inactive = no such curve, though single readings can be large; an effect the other way counts as inactive or inconclusive.

How did CCC(=O)Nc1ccc(NC(=O)c2cc3ccccc3o2)cc1 do in these assays?
FBPA Giardia inh: -4%; CHX counter: 70*; Pf growth 48h: 55%; NS1 function inh: -62%; Shiga inhibitor: 83*; Pf growth 96h: inconclusive

Results for CS(=O)(=O)c1cccc(C(=O)Nc2ccc3c(c2)OCCCO3)c1 ?
FBPA Giardia inh: -16%; CHX counter: 35*; Pf growth 48h: 118%; NS1 function inh: 5%; Shiga inhibitor: 59*; Pf growth 96h: 94%

What do the screens show for `CC1=Nc2ccccc2N=C(NC(=O)/C=C/C(=O)O)C1c1ccccc1` (configuration not stated)?
FBPA Giardia inh: -28%; CHX counter: 40*; Pf growth 48h: 55%; NS1 function inh: 1%; Shiga inhibitor: 77*; Pf growth 96h: 47%

What do the screens show for `Cc1cccc(/C=N/NC(=O)c2ccc(F)cc2)n1`?
FBPA Giardia inh: -8%; CHX counter: 20*; Pf growth 48h: inconclusive; NS1 function inh: -8%; Shiga inhibitor: 40*; Pf growth 96h: 32%

How did CC(=O)C1=C(O)C(=O)N(c2ccccn2)C1c1ccccc1[N+](=O)[O-] (configuration not stated) do in these assays?
FBPA Giardia inh: -23%; CHX counter: 1; Pf growth 48h: -18%[0.00184 µM]; NS1 function inh: 1%; Shiga inhibitor: 35; Pf growth 96h: -10%

Results for Cc1cc(=O)oc(C)c1C(=O)NCC(C)C ?
FBPA Giardia inh: -15%; CHX counter: 11; Pf growth 48h: 14%; NS1 function inh: 4%; Shiga inhibitor: 4; Pf growth 96h: 4%

Results for C/C(=N/NC(=O)c1cccs1)c1cccs1 ?
FBPA Giardia inh: -4%; CHX counter: 43*; Pf growth 48h: 265%; NS1 function inh: -25%; Shiga inhibitor: 76*; Pf growth 96h: 70%

What do the screens show for `O=C(NC1CCCCC1)C1(S(=O)(=O)c2ccc(Cl)cc2)CC1`?
FBPA Giardia inh: 8%; CHX counter: -5; Pf growth 48h: -8%; NS1 function inh: -9%; Shiga inhibitor: -4; Pf growth 96h: 25%

What do the screens show for `Cc1cccc(C)c1NC(=O)CN(C)C(=O)c1ccc(COc2ccccc2)cc1`?
FBPA Giardia inh: 4%; CHX counter: 20*; Pf growth 48h: -1%; NS1 function inh: 8%; Shiga inhibitor: 40; Pf growth 96h: -3%

What do the screens show for `CCOC(=O)C1CCCNC1=O` (configuration not stated)?
FBPA Giardia inh: 4%; CHX counter: 1; Pf growth 48h: 16%; NS1 function inh: 1%; Shiga inhibitor: 27; Pf growth 96h: 0%

Results for Cc1ccc(NC(=O)CN2CCCC2)cc1Br ?
FBPA Giardia inh: inconclusive; CHX counter: 7; Pf growth 48h: 22%; NS1 function inh: 2%; Shiga inhibitor: 6; Pf growth 96h: inconclusive

How did O=C(O)CCC/C=C\C[C@H]1C(=O)C[C@@H](O)[C@@H]1/C=C/[C@@H](O)CCc1ccccc1 do in these assays?
FBPA Giardia inh: 0%

What do the screens show for `O=c1cc(-c2ccccc2)c2cc(Cl)ccc2[nH]1`?
FBPA Giardia inh: 7%; CHX counter: -6; Pf growth 48h: 7%[0.00184 µM]; NS1 function inh: -3%; Shiga inhibitor: -10; Pf growth 96h: 15%

How did CCOC(=O)c1c(CN2CCCCC2)n(C)c2ccc(OC)c(S(=O)(=O)c3ccccc3)c12 do in these assays?
FBPA Giardia inh: 1%; CHX counter: 3; Pf growth 48h: 10µM*; NS1 function inh: -15%; Shiga inhibitor: -15; Pf growth 96h: 7.4µM*

How did O=C(NC(=O)c1ccccc1)Nc1ccc(Cl)cn1 do in these assays?
FBPA Giardia inh: 1%; CHX counter: 52*; Pf growth 48h: 267%; NS1 function inh: 2%; Shiga inhibitor: 145*; Pf growth 96h: 13%

What do the screens show for `CCOC(=O)/C(C#N)=C/Nc1ccsc1C(C)=O`?
FBPA Giardia inh: -6%; CHX counter: 8; Pf growth 48h: 29%; NS1 function inh: -4%; Shiga inhibitor: 21; Pf growth 96h: -4%

How did Cc1nnc2sc(SCc3cccc(Cl)c3)nn2c1=O do in these assays?
FBPA Giardia inh: 5%; CHX counter: 9; Pf growth 48h: 5.9µM*; Shiga inhibitor: -12; Pf growth 96h: 2.1µM*

How did Cc1ccc(-c2ccc(=O)n(CC(=O)NCc3ccc(F)cc3)n2)cc1 do in these assays?
FBPA Giardia inh: 7%; CHX counter: -2; Pf growth 48h: 22%; Shiga inhibitor: 19; Pf growth 96h: -10%

What do the screens show for `CCOC(=O)N1CCN(C(=O)COc2ccccc2[N+](=O)[O-])CC1`?
FBPA Giardia inh: 1%; CHX counter: 10; Pf growth 48h: 6%; Shiga inhibitor: -11; Pf growth 96h: 0%

Results for O=C1CC(NS(=O)(=O)c2cc(F)ccc2F)CN1c1ccc2c(c1)OCCO2 (configuration not stated) ?
Pf growth 48h: 0%; Pf growth 96h: 5%

How did CC1(c2ccccc2)NC(=O)N(CC(=O)Nc2ccc(C(N)=O)cc2)C1=O (configuration not stated) do in these assays?
FBPA Giardia inh: 0%; CHX counter: -1; Pf growth 48h: -2%; NS1 function inh: -18%; Shiga inhibitor: -8; Pf growth 96h: 6%

What do the screens show for `NC[C@@H](O)CSCc1ccc(Cl)cc1`?
NS1 function inh: -9%

Results for O=C(Nc1cc(-c2ccccc2)[nH]n1)c1ccccc1F ?
FBPA Giardia inh: -17%; CHX counter: 42*; Pf growth 48h: 191%; NS1 function inh: -50%; Shiga inhibitor: 105*; Pf growth 96h: 0%

How did CCN(CC)C(=O)c1ccc(NC(=O)c2cn(-c3ccccc3)nc2-c2ccc(OC)cc2)cc1 do in these assays?
CHX counter: 2; Pf growth 48h: inconclusive; NS1 function inh: 15%; Shiga inhibitor: -3; Pf growth 96h: 7.4µM*

How did CCN(CC)C(=S)SSC(=S)N(CC)CC do in these assays?
FBPA Giardia inh: 18µM*!; CHX counter: -5; Pf growth 48h: inconclusive; NS1 function inh: -52%; Shiga inhibitor: -7; Pf growth 96h: inconclusive

How did CN(Cc1cccs1)C(=O)CCCc1c[nH]c2ccccc12 do in these assays?
FBPA Giardia inh: 0%; CHX counter: 46*; Pf growth 48h: 42%; NS1 function inh: -19%; Shiga inhibitor: 73*; Pf growth 96h: 77%

What do the screens show for `CCCOC(=O)CSc1nc(N2CCOCC2)c2c(c1C#N)CC(C)(C)OC2`?
FBPA Giardia inh: 7%; CHX counter: -5; Pf growth 48h: inconclusive; NS1 function inh: 1%; Shiga inhibitor: -13; Pf growth 96h: 1.9µM*

What do the screens show for `N/C(CC/C(N)=N/O)=N\O`?
NS1 function inh: 2%

What do the screens show for `Cc1cc(C)cc(N=C2NC(=O)/C(=C/c3cccs3)S2)c1`?
FBPA Giardia inh: 1%; CHX counter: -1; Pf growth 48h: 22%; NS1 function inh: 14%; Shiga inhibitor: 4; Pf growth 96h: inconclusive

How did Cc1cccc(Cn2c(N3CCN(C)CC3)nc3c2c(=O)n(C)c(=O)n3C)c1 do in these assays?
FBPA Giardia inh: 1%; CHX counter: -1; Pf growth 48h: 7%; NS1 function inh: -3%; Pf growth 96h: 366%
